# Sampled rows, rich in hits. Any-hit rate of the full collection: about 0.67%.
# Rin1-Abl PPI inh: inhibitors of Rin1-Abl protein binding, primary screen, biochemical, TR-FRET. inhibition, % at 7.35 µM. AID 588664, 2011. Tyrosine-protein kinase ABL1 (Homo sapiens) + Ras and Rab interactor 1 (Homo sapiens), …. 0.4% of 360,000 active; in the data active = inhibition above about 5%, passing the limit was not always enough
# CaV13 ICDI inh: Disruptors of the CACNA1D IQ motif to Ca2+-dependent inactivation inhibitor domain association, primary screening, Förster resonance energy transfer in intact living … | inhibition, % at 12.3 µM | AID 743397 | 0.098% of 340,000 active | HEK cells, CFP/YFP FRET ICDI-IQ, plate reader, 10 min; percent FRET-ratio fall versus neutral wells;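 active = mean replicate inhibition of at least 30% and at least 1% of replicates passing that level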;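 note: 0% = median of the neutral control wells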
# GC-B act: human GC-B receptor activators, primary screen, HEK293 GC-B cells, cGMP TR-FRET, EC30 CNP | Atrial natriuretic peptide receptor 2 (Homo sapiens), P20594 | 0% at EC30 CNP, 100% saturating CNP | activation, % at 10 µM | 0.11% of 370,000 active;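 active = activation at 10 µM reaching about 35% in either raw or pattern-adjusted values, limit read from the data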
# NPR1 activator: GC-A stimulated cGMP production enhancers – HEK293 GC-A cells, cGMP TR-FRET, EC30 ANP, primary screen. 0% at EC30 ANP, 100% saturating ANP. 0.14% of 370,000 active. activation, % at 10 µM. AID 1671463, 2021; in the data active = activation above about 40%
# Target sequence (P16066 whole entry, looked up): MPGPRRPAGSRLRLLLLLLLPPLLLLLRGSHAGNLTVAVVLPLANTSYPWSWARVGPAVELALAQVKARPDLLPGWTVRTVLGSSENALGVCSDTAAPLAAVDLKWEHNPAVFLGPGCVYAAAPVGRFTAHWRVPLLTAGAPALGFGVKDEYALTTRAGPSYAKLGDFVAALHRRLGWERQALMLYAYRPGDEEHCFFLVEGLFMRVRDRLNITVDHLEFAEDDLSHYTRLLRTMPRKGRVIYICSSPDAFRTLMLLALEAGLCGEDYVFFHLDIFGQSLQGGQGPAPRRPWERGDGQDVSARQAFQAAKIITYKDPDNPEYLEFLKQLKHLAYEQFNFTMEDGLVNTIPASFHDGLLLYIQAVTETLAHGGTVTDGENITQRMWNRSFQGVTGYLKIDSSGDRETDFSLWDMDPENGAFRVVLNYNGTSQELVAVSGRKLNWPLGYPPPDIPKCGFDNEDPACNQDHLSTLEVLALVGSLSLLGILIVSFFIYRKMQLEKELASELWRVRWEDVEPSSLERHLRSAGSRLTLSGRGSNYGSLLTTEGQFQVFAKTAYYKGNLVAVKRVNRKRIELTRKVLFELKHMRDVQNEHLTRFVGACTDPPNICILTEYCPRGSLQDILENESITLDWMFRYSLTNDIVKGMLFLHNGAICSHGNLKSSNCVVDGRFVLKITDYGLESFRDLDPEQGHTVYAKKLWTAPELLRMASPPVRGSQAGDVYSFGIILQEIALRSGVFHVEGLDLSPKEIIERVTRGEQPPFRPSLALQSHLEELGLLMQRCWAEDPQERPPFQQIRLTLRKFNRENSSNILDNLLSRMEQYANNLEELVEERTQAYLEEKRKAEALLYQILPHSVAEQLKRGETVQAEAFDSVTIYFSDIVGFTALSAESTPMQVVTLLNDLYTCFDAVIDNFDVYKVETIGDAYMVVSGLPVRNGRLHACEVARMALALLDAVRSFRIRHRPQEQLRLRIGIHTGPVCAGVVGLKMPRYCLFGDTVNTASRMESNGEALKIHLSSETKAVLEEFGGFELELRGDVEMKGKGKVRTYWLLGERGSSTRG
# Active calls of the source: *; . = not tested or not shown; + = active, no number.
SMILES,Rin1-Abl PPI inh,CaV13 ICDI inh,GC-B act,NPR1 activator
Cn1c(=O)c2c(nc(NCC3CCCO3)n2Cc2cccc(Br)c2)n(C)c1=O (stereo not drawn),2,-5,38*,32
CCS(=O)(=O)c1ncc(Cl)c(C(=O)Nc2ccc(S(=O)(=O)N3CCC(C)CC3)cc2)n1,-4,-2,31,41*
CC(=O)OCCN1C(=O)c2ccc(-c3nc4ccccc4c(=O)o3)cc2C1=O,-4,-7,10,47*
COc1ccc(OC)c(S(=O)(=O)N2CCN(c3ccccc3)CC2)c1,3,-21,-7,-8
Cn1c(=O)c2c(nc(CN3CCN(C(=O)c4ccco4)CC3)n2Cc2ccc(Cl)cc2)n(C)c1=O,-2,-5,0,-4
CCN(CC)c1ccc(C(=O)NNC(=O)CCl)cc1,1,-3,-1,5
CCCCCCN1CCS(=O)(=O)N(Cc2ccc(F)cc2)C(C(=O)OC)C1 (stereo not drawn),.,.,-1,3
Cc1cc(NC(=O)COC(=O)COc2ccc(C(=O)c3ccccc3)cc2)no1,1,-1,-1,64*
CC(C)(C)OC(=O)NCc1ccccc1/C=C/S(=O)(=O)NCc1ccccc1,.,.,-5,-3
Cc1ccc(S(=O)(=O)N2CCCC2C(=O)N2CCN(c3ccccc3)CC2)cc1 (stereo not drawn),.,.,4,0
CCCNc1nc2c(c(=O)n(C)c(=O)n2C)n1Cc1ccc(F)cc1,-1,-5,41*,33
CN1CCN(C(=S)c2ccc(-c3cc(Cl)ccc3Cl)o2)CC1,-4,-5,50*,4
CCCCCCCC(=O)O,-3,.,5,3
N#Cc1c(NCCCO)nc(NCc2ccccc2)c2c1CCN(Cc1ccccc1)C2,-3,32*,1,10
COc1cc(/C=C2/C(=O)N(c3ccc(Br)cc3)N=C2C)cc(OC)c1OC,15*,.,.,.
CCCNC(=O)C(Cc1ccccc1)NS(=O)(=O)c1ccc2c(c1)c(=O)n(C)c(=O)n2C (stereo not drawn),-1,-6,3,-4
CCOC(=O)c1cc(-c2cc(OC)c(OC)c(OC)c2)nc2c1c(=O)[nH]c(=O)n2Cc1ccccc1,1,-5,12,11
Cc1ccc2nc(NC(=O)C3CCCN(S(=O)(=O)c4cccnc4)C3)sc2c1 (stereo not drawn),-4,-2,-8,48*
S=C(c1ccc(-c2ccc(Cl)cc2Cl)o1)N1CCCC1,-4,-4,30,8
COC(=O)C1CN(Cc2ccc(F)cc2)CCS(=O)(=O)N1Cc1cn(Cc2ccc(C)cc2)nn1 (stereo not drawn),.,.,10,-6
CCOc1ccc(S(=O)(=O)Nc2ccc(C(=O)N(CC)CC(=O)NCc3cccs3)cc2)cc1,0,55*,10,0
Cc1ccc(Cn2c(NCCc3ccccc3)nc3c2c(=O)n(C)c(=O)n3C)cc1,1,.,31,27
COC(=O)C1CN(Cc2ccc(C)cc2)CCS(=O)(=O)N1Cc1cn(Cc2ccc(C)cc2)nn1 (stereo not drawn),.,.,0,-4
COC(=O)C[C@@H]1CC[C@@H]2[C@H](COc3ccc(NC(=O)c4cccc(OC)c4)cc3C(=O)N2C)O1,.,.,8,7
CCOc1ccc(N(CC(=O)Nc2c(C)n(C)n(-c3ccccc3)c2=O)S(=O)(=O)c2ccc(C)c(C)c2)cc1,.,.,-4,4
SMILES,Rin1-Abl PPI inh,CaV13 ICDI inh,GC-B act,NPR1 activator
CCCCN(C)C(=O)C(Cc1ccccc1)NS(=O)(=O)c1ccc2c(c1)c(=O)n(C)c(=O)n2C (stereo not drawn),-2,-5,47*,-1
C(=Nc1ccc(Nc2ccccc2)cc1)c1ccc2ccccc2c1,14*,.,.,.
Cc1ccc(S(=O)(=O)N2c3ccccc3C[C@H]2CCC(=O)c2ccccc2)cc1,.,.,1,-10
O=C1C=C(c2ccc(F)cc2OCc2ccccc2)C[C@@H](c2ccc(Cl)cc2)C1,-17,-5,16,8
Cc1cccc(C)c1NC(=O)C1CCCN(CCCc2ccccc2)C1 (stereo not drawn),-1,.,-3,1
CCCCNC(=O)O[C@H]1CC[C@@]23CCCN2C(=O)CCC[C@H]3[C@H]1CCC,.,.,-18,-11
C=CCn1c(SCC(=O)Nc2ccc(O)cc2)nc2sc(C)c(C)c2c1=O,-1,-2,-2,-5
O=c1oc2ccccc2cc1-c1csc(NN=C2CCCC2)n1,-5,-5,3,-5
C=CCn1c(=O)c2c(C)c(C)sc2n2c(Nc3ccc(OC)cc3)nnc12,0,0,39*,34
CC(=O)c1sc(C(C)(C)C)cc1NC(=O)c1ccccc1C(=O)O,-85,-3,26,47*
CN1C(=O)c2cccc(NC(=O)C3CCCCC3)c2C1=O,0,-6,55*,1
O=C(N1CCCC1)n1ncc(-c2ccc(-c3ccccc3)cc2)n1,.,.,1,5
CCN1C(=O)c2cccc3c(S(=O)(=O)N(C)C)ccc1c23,-4,42*,2,1
CC(C)C(=O)Nc1sc2c(c1C(N)=O)CCN(Cc1ccccc1)C2,0,+,-1,4
COc1ccc(C[C@H]2CN3C(=NC[C@@H]3Cc3ccccc3)N2CCNC(=O)CCC2CCCCC2)cc1,2,65*,-12,-10
C/C(=N\NC(=O)CC#N)c1cc2ccc(O)cc2oc1=O,-3,+,-2,0
CC1(C)Cc2c(c(N3CCOCC3)nc3sc4c(NCc5ccccc5)nnnc4c23)CS1,1,-9,50*,47*
S=C(NCCN1CCOCC1)N/N=C/c1cccs1,-2,-5,4,0
CCCCNC(=O)C[C@@H]1C(=O)N(CCc2ccc(Cl)cc2)C2=CCCCC[C@]21C(=O)OC,.,.,3,-4
Cc1cccc(C(=O)Nc2nc3ncccn3c2-c2ccccc2)c1,.,.,-4,1
COc1cc(C(=O)NC2CCN(C)CC2)ccc1Nc1ncc2c(n1)N(Cc1ccccc1)CCC(=O)N2C,0,-4,38*,33
CC1(C)C=C2C(N(Cc3ccc4c(c3)OCO4)C(=N)N2C(=O)OCc2ccccc2)n2c(=O)n(-c3ccccc3)c(=O)n21 (stereo not drawn),.,.,-2,1
COc1ccc(NC(=O)C2CCC(CNS(=O)(=O)c3cccs3)CC2)cc1 (stereo not drawn),4,31*,0,3
Cn1c(=O)[nH]c(=O)c2c1nc(NC1CCCCC1)n2Cc1ccccc1,-1,.,39*,52*
S=C(c1ccc(-c2ccc(Br)cc2)o1)N1CCCCC1,3,-2,-1,3
COC(=O)[C@]12C[C@H](CC(=O)NCc3ccc(C)o3)C(=O)N(CCC3=CCCCC3)C1=C[C@H](C1CCCC1)O[C@@H]2C,.,.,-5,-3
Fc1c(F)c(F)c(/C=N/NC(=S)Nc2cccnc2)c(F)c1F,-1,-5,1,58*
Brc1ccc(C=Nc2ccc(Nc3ccccc3)cc2)s1,7.2*,.,.,.
O=C(NCCc1cccc(F)c1)c1cc2ccccn2n1,.,.,-7,7

# Screening results as filed in PubChem BioAssay.
